SMILES strings stand for the structures. About 83,000 compounds went through this panel and 20% of them were active in at least one assay; those are over-represented in the sample as a whole.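 For each line, cells grew in 96-well plates with the test compound present at a single concentration for 48 hours.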 A number with no mark means an inactive call. Active and inactive are the calls of the source. How the source made its calls: active means growth percent below 10; inactive means the rest.

Here are results for 35 compounds from PubChem BioAssay (NCI).

The subject of the test is OVCAR-4 ovarian. Put plainly: NCI-60 one-dose screen, 48 h (100 = growth as untreated, 0 = no growth, -100 = all killed). The note with it: 10 µM unless noted.
For `O=C(O)c1nn(-c2ccc(Cl)cc2)nc1N1CCCC1`, the growth was 91.2%. As to `COCCNC(=O)Cc1cc(-c2ccc(Cl)cc2)n(-c2ccccc2)c1C`, the growth was 67.1%. The result for `O=C(Nc1ccc(Oc2cccc(F)c2)c(Cl)c1)c1cnccn1` reads 44.5%; that for `CC(=O)[C@H]1CC[C@]2(C)[C@@H]1CC[C@@H]1[C@@]3(C)C/C(=C/c4cccnc4)C(=O)C(C)(C)[C@@H]3CC[C@]12C`, 43.6%. In the case of `C=C(C)Cn1c(SCC(=O)c2cccs2)nc2sc3c(c2c1=O)CCCC3`, the growth was 73.4%. On to `Cc1ccc(C(=O)Nc2ccc(CN3CCN(C)CC3)c(C(F)(F)F)c2)cc1C#Cc1cnc(N)c2ccccc12`, for which the growth is -52% (active). For `COc1cc(C2CC(c3cccc(Nc4ccncc4)c3)=Nc3c(N)ncnc3N2)cc(OC)c1OC` (stereo not given) the value was 84.1%. On to `CO[C@]12C=C/C(=C(/C(=O)OCc3cccnc3)C(=O)CCCCCCCC[C@]3(OC)C=C/C(=C(/C(=O)OCc4cccnc4)C(=O)CCCCCCCC1)O3)O2`, for which the growth is -65.6% (active). `CCOC(=O)CSc1nc2sc3c(c2c(=O)n1-c1ccccc1)CCCCC3`: the growth was 116%. Consider `CN1CCN(Cc2ccc(NC(=O)c3cncc(C#Cc4cnc(N)c5ccc(C#N)cc45)c3)cc2C(F)(F)F)CC1`, for which the growth was -56.8% (active). The result for `CCOC(=O)C1=C(c2ccccc2)N=C2SC=C(c3cccc([N+](=O)[O-])c3)N2C1c1ccc(O)cc1` (stereo not given) reads 106%; that for `CCn1c2ccccc2c2cc(C(O)c3cccc4ncccc34)ccc21` (stereo not given), 45.4%; that for `Cc1c(Cl)cccc1NC(=O)c1sc2nc3c(cc2c1N)CCCC3`, 60.5%. For `O=C(/C=C/c1ccco1)Nc1ncc(Cc2ccc(F)cc2)s1` the value was 63.9%; for `COc1nc2ccccc2cc1/C=[N+](\[O-])c1ccccc1`, 74.3%; for `COc1ccc(-c2ccc(-c3ccc(C(=N)N)o3)o2)cc1`, 58.8%. Consider `C=C(C[n+]1ccccc1)[C@@H]1CC[C@]2(C(=O)OC)CC[C@]3(C)[C@H](CC[C@@H]4[C@@]5(C)CCC(=O)C(C)(C)[C@@H]5CC[C@]43C)[C@@H]12`, for which the growth is 55%. Consider `COc1cccc(C(=O)Nc2cccc(NC(=O)c3ccccn3)c2)c1`, for which the growth was 96.4%. On to `N#CC1=C(N)Oc2c(ccc3cccnc23)C1c1ccccc1` (stereo not given), for which the growth was 44.9%.

Regarding `COc1ccc(C2=NN(C=O)C(c3ccc(Oc4nc5c(c(=O)n(C)c(=O)n5C)n4C)c(OC)c3)C2)cc1` (stereo not given), the growth was 72.3%. For the compound `CCCS(=O)(=O)Nc1cccc(Nc2ncnc3cc(NC(=O)CCl)ccc23)c1Cl`, the growth was -38.3% (active).

On to `Cn1cc(-c2csc(-c3cn(C)c4ccc(F)cc34)n2)c2cnccc21`, for which the growth is 11.3%. On to `C=C(C)[C@@H]1CC[C@]2(C(=O)NC(C)=O)CC[C@]3(C)[C@H](CC[C@@H]4[C@@]5(C)CCCNC(C)(C)[C@@H]5CC[C@]43C)[C@@H]12`, for which the growth was 33.9%. The result for `COc1cccc(CNc2nnc(C)c(C)n2)c1O` reads 103%; that for `O=C(/C=C/c1ccc(Cl)cc1)c1ccc(-n2cc(CN3CCN(c4cc5c(cc4F)c(=O)c(C(=O)O)cn5C4CC4)CC3)nn2)cc1`, 94.4%; that for `COc1cccc2cc(N(C)c3nc(C)nc4c3CCC4)ccc12`, 47.1%. Consider `O=C(O)CCCN1C(=O)CSC1=S`, for which the growth is 102%. For `Cc1c2cnccc2c(C)c2c1c1cc(C(=O)O)ccc1n2C` the value was -4.45% (active); for `C=C1C(=O)O[C@H]2[C@H]1CC/C(CNC(=O)/C=C/c1cc(OC)c(OC)c(OC)c1)=C\CC[C@@]1(C)O[C@@H]21`, 14.7%. For the compound `Cc1nc2ccccc2c(/C=C/c2ccc(Br)cc2)c1C(=O)/C=C/c1ccccc1`, the growth was 12.5%. The result for `CC(=O)O[C@H]1C[C@@]2(C)[C@@H](C[C@@H](O)[C@H]3[C@@]4(C)CC[C@H](N5CCCC5)[C@@H](C)[C@@H]4CC[C@@]32C)/C1=C(\CCC=C(C)C)C(=O)O` reads 101%; that for `O=C(O)c1cc2ccccc2s1`, 113%. The result for `CC(=O)OCCOc1cc(Cl)c(Cl)cc1Cl` reads 108%. For `CCN1CCN(c2nc(NNC(=O)c3ccc(OC)cc3)nc(N3CCN(C(c4ccccc4)c4ccccc4)CC3)n2)CC1` the value was 49.1%; for `Cc1cc(=O)oc2cc(Oc3nc(-c4ccccc4)cn4c(-c5ccccc5)cnc34)ccc12`, 60.7%.
